Molecules are shown by their SMILES. Inconclusive results are not listed. Calls of active or inactive are those of the source. The calls were made as follows: active = hit-call score of the fitted dose curve at least 0.9, where 1 is the maximum; inconclusive = response in the unintended direction; inactive = score below 0.9.

The target in the experiment is Collagenase 3 (Homo sapiens) (UniProt P45452). In words: NVS_ENZ_hMMP13: NovaScreen (NVS) Enzymatic Assay for human Matrix Metalloproteinase-13 (MMP13) (AID 2283182). As for the experimental part: NVS_ENZ_hMMP13 is a biochemical, single-readout assay that uses extracted gene-proteins in a cell-free assay. Measurements were taken 1 hour after chemical dosing in a 96-well plate.NVS_ENZ_hMMP13 is one of one assay component(s) measured or calculated from the NVS_ENZ_hMMP13 assay. It is designed to make measurements of enzyme activity, a form of enzyme reporter, as detected with fluorescence intensity signals by Fluorescence technology.Data from the assay component NVS_ENZ_hMMP13 was analyzed into 1 assay endpoint. This assay endpoint, NVS_ENZ_hMMP13, was analyzed in the positive analysis fitting direction relative to DMSO as the negative control and baseline of activity. Using a type of enzyme reporter, loss-of-signal activity can be used to understand changes in the enzymatic activity as they relate to the gene MMP13. Furthermore, this assay endpoint can be referred to as a primary readout, because this assay has produced multiple assay endpoints where this one serves a enzymatic activity function. To generalize the intended target to other relatable targets, this assay endpoint is annotated to the protease intended target family, where the subfamily is matrix metalloproteinase.
Binding assays used specific radioligands (tritiated, iodinated) with non-radioactive competitive displacement ligands in agonist or antagonist protocols (as indicated) and various reference compounds and inhibitors to titrate specific binding to receptors and transporters. Most enzyme assays (CYPs, kinases, phosphatases, proteases, HDACs) used recombinant protein and specific substrates (fluorescence mostly, some colorimetric and radioactive) and inhibitors, followed by a biochemical separation of substrate and product. All assays for the biochemical HTS were initially run in duplicate at a single concentration (10 uM for CYP450 assays and 25 uM for all others). Assay-chemical combinations meeting a pre-defined threshold (e.g., 30% inhibition and other criteria defined below) were then run in singleton concentration-response format with maximum concentration of 20 uM for CYPs and 50 uM for all others. Each assay was run with positive and negative controls, and concurrent controls on every plate. The follow-up (secondary) screen tested active chemical-pairs in concentration series, as well as a few additional assays not tested in the primary screen, some selected negative inactives, and several cases re-run in the concentration series for confirmatory purposes.
What is called AC50 is the midpoint of the concentration-response curve, whichever way the signal moves. Take `Nc1ccc(Nc2ccccc2)cc1`: the AC50 was 5.61 µM (active).

As to `O=C(O)CCN(C1(C(=O)NO)CCCC1)S(=O)(=O)c1ccc(Oc2ccc(F)cc2)cc1`, the AC50 was 0.0041 µM (active).

Turning to `CCCCC(CC)COC(=O)c1ccc(C(=O)OCC(CC)CCCC)cc1` (stereo unspecified), the call was inactive.

For the molecule `CC(C)(O)c1coc(S(=O)(=O)NC(=O)Nc2c3c(cc4c2CCC4)CCC3)c1`, the half-maximal activity concentration (AC50) was 20.6 µM (active).

For `CNS(=O)(=O)c1cc(C(=O)N2CCC(CCN3C4CCC3CC(n3c(C)nc5ccccc53)C4)(c3cccc(F)c3)CC2)c(Cl)cc1F` (stereo unspecified), the concentration at half-maximal activity (AC50) was 14.5 µM (active).

Take `COC(=O)c1c(Cl)c(Cl)c(C(=O)OC)c(Cl)c1Cl`: the result was inactive.

Consider `CC(C)CCCCCCCOC(=O)CCCCC(=O)OCCCCCCCC(C)C`, for which the molecule was called inactive.

As to `CCCCCCCCCCCCCCCO`, the molecule was called inactive.

With `Fc1ccccc1[C@@H](F)COC1CCC(Nc2ncnc3[nH]ncc23)CC1` (stereo partly specified), the molecule was called inactive.

As to `O=C(O)c1cc(N=Nc2ccc(S(=O)(=O)Nc3ccccn3)cc2)ccc1O`, the AC50 is 19.5 µM (active).

Regarding `CCc1cc(SCc2sc(-c3ccc(C(F)(F)F)cc3)nc2CN2CCN(c3ccc(OC)cc3)CC2)ccc1OCC(=O)O`, the AC50 is 5.85 µM (active).

The values are drawn from PubChem BioAssay (EPA / NIEHS).
